# Measurements as given in PMC7862700, “An all-to-all approach to the identification of sequence-specific readers for epigenetic DNA modifications on cytosine”.
# Experiments:
# Assay in all cases: DAPPL (digital affinity profiling via proximity ligation, sequencing); 10 mM Tris-HCl pH 7.5, 50 mM NaCl, 1 mM DTT, 4% glycerol, room temperature, 30 min; GST-TFs on glutathione beads, 16-mer random dsDNA library, 0.1% formaldehyde crosslink after washing; high values mean tight binding
# Conditions in all cases: protein: recombinant; tags: N-terminal GST; dsDNA, one strand shown
# ELK1 = target: T1, ELK1 (Homo sapiens, UniProt P19419 1-428)
# T1 sequence: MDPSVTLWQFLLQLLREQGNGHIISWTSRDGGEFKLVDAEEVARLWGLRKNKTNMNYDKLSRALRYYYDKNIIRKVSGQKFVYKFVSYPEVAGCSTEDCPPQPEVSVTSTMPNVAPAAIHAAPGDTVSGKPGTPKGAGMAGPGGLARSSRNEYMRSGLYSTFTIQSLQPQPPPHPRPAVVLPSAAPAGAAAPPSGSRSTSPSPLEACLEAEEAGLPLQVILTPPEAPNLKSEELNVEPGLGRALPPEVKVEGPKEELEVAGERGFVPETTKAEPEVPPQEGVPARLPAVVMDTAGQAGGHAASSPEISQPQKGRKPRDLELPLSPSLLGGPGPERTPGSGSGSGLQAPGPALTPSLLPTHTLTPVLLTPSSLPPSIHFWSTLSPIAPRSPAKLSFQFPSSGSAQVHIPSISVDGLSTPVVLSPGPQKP
# Procedure, shortened: (§1)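 GST fusions of human transcription factors were expressed in yeast and captured with glutathione beads. Once given DNA barcodes and pooled alongside a tag-only sample, they were incubated for 30 min at room temperature with 200 nmole of a random double-stranded 16-mer DNA library in Tris/NaCl/DTT/glycerol buffer, then washed, crosslinked (0.1% formaldehyde), proximity-ligated, PCR-amplified and sequenced on an Illumina NextSeq500. The binding signal of each hexamer is its read frequency for a factor divided by its frequency for the tag-only sample.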
# GABPA = target: T2, GABPA (Homo sapiens, UniProt Q06546 1-454)
# T2 sequence: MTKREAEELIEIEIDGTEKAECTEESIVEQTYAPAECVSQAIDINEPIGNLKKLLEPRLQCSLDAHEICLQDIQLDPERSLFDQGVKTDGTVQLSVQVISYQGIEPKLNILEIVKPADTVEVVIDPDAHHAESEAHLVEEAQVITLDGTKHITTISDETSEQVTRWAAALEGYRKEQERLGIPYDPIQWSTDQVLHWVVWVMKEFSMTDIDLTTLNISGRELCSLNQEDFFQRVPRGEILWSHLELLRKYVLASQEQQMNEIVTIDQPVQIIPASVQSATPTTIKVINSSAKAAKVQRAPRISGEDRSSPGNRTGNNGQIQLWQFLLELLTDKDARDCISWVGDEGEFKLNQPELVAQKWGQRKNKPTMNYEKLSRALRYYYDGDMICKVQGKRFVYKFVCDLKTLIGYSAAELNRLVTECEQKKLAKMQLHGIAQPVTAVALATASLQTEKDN
# Procedure, shortened: as §1
# ELF1 = ELF1 (Homo sapiens, UniProt P32519 1-619)
# Sequence of ELF1 (P32519 whole entry): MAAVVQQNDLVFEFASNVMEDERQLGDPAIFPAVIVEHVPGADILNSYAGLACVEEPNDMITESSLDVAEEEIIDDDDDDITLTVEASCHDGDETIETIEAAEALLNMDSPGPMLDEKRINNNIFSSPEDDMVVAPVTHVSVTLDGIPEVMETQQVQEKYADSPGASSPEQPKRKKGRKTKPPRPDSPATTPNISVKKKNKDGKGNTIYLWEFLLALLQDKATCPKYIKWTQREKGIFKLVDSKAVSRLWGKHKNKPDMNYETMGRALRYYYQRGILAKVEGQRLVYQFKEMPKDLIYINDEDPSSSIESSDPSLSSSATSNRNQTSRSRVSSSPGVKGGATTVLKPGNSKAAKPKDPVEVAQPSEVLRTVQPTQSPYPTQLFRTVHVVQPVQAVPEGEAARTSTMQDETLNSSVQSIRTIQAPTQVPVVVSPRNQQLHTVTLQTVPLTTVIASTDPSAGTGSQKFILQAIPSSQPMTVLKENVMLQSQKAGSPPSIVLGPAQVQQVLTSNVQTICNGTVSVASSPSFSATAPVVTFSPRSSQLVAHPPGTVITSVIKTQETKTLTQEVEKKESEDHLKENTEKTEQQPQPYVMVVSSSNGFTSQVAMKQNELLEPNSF
# Procedure, shortened: as §1
# EHF = target: T3, EHF (Homo sapiens, UniProt Q9NZC4 1-300)
# T3 sequence: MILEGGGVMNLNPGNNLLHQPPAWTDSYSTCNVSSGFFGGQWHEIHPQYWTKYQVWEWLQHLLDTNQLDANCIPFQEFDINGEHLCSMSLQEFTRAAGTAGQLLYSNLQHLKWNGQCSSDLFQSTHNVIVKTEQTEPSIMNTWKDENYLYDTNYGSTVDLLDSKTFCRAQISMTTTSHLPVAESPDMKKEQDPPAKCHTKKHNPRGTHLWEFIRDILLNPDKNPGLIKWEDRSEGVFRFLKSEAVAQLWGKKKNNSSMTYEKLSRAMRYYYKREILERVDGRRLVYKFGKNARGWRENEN
# Procedure, shortened: as §1
# SPIB = SPIB (Homo sapiens, UniProt Q01892 1-262)
# Sequence of SPIB (Q01892 whole entry): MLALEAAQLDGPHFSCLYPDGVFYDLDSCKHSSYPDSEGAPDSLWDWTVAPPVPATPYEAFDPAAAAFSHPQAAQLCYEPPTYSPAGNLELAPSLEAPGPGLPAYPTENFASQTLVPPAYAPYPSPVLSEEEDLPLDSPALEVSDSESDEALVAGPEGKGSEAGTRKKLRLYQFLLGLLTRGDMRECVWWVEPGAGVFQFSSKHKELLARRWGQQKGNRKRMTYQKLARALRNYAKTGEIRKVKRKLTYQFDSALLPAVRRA
# Procedure, shortened: as §1
# ELK3 = target: T4, ELK3 (Homo sapiens, UniProt P41970 1-407)
# T4 sequence: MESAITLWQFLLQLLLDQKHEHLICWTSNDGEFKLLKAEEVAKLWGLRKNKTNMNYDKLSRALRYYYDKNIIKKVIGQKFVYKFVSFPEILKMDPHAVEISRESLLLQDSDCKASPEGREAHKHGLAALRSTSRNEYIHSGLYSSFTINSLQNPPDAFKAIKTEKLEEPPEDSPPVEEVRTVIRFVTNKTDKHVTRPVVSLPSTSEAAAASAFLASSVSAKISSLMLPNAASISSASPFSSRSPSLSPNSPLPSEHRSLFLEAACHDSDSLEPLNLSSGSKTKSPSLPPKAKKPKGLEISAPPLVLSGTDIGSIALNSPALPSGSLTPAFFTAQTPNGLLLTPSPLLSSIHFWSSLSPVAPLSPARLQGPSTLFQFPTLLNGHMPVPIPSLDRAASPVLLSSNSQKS
# Procedure, shortened: as §1
# FEV = target: T5, FEV (Homo sapiens, UniProt Q99581 1-238)
# T5 sequence: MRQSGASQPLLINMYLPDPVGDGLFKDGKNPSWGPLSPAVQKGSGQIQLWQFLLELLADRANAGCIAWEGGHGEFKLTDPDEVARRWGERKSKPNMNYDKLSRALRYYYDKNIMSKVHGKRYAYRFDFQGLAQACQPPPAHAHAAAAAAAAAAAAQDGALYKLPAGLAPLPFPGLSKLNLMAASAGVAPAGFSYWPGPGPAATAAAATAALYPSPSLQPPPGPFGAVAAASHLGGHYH
# Procedure, shortened: as §1
# ETV5 = ETV5 (Homo sapiens, UniProt P41161 1-510)
# Sequence of ETV5 (P41161 whole entry): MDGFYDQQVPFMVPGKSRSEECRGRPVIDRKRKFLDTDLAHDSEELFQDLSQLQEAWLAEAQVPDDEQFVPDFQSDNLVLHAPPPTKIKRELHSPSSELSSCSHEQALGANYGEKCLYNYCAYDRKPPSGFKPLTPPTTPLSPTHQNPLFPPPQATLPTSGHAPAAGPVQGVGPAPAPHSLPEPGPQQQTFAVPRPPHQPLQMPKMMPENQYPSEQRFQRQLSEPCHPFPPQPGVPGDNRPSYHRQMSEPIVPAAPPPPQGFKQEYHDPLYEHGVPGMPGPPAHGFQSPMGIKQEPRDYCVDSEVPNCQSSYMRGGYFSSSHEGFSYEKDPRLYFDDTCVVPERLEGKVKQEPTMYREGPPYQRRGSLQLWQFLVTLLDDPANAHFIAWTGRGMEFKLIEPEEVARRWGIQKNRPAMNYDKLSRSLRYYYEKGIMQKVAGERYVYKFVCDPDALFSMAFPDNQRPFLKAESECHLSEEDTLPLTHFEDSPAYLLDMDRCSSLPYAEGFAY
# Procedure, shortened: as §1
# ELF4 = ELF4 (Homo sapiens, UniProt Q99607 1-663)
# Sequence of ELF4 (Q99607 whole entry): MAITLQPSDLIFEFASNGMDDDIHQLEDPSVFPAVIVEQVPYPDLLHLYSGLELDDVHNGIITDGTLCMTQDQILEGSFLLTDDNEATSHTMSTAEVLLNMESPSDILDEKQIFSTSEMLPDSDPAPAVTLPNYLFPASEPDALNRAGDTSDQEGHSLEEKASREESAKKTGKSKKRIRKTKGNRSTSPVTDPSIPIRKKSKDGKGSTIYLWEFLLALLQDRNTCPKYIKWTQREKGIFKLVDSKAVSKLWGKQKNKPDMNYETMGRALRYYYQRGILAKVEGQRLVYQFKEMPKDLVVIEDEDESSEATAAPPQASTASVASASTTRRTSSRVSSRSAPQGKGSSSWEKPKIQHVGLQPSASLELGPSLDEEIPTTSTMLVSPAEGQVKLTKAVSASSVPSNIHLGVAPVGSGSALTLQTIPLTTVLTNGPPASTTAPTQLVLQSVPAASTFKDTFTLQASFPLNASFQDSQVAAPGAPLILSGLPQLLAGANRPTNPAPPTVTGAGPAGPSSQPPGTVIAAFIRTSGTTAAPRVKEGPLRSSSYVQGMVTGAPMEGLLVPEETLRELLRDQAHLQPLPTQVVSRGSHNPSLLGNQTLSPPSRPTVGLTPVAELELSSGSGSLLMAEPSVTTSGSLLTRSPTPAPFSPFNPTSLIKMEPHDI
# Procedure, shortened: as §1
# ELF3 = target: T6, ELF3 (Homo sapiens, UniProt P78545 1-371)
# T6 sequence: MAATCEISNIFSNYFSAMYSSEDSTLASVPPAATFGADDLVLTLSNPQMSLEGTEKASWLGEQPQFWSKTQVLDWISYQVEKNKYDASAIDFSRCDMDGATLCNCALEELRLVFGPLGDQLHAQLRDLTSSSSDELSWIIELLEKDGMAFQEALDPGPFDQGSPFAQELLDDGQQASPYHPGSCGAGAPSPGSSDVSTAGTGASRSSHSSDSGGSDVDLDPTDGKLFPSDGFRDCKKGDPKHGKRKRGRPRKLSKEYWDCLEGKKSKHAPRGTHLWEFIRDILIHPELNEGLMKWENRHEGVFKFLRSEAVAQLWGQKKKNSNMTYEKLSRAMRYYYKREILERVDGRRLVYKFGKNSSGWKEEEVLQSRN
# Procedure, shortened: as §1
# ETV1 = ETV1 (Homo sapiens, UniProt P50549 1-477)
# Sequence of ETV1 (P50549 whole entry): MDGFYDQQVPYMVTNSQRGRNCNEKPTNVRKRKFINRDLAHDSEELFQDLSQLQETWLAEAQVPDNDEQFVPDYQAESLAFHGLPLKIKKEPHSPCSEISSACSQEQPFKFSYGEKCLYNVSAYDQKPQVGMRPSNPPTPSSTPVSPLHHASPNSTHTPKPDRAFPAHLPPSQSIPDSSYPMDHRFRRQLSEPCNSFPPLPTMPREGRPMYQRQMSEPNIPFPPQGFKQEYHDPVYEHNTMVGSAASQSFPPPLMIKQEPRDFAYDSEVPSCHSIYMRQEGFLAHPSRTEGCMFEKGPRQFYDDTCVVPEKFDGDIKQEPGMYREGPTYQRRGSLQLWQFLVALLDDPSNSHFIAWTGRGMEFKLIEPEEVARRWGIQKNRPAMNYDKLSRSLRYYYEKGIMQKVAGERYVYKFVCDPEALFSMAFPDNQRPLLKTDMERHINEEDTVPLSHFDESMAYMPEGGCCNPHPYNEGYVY
# Procedure, shortened: as §1
# ERF = target: T7, ERF (Homo sapiens, UniProt P50548 1-548)
# T7 sequence: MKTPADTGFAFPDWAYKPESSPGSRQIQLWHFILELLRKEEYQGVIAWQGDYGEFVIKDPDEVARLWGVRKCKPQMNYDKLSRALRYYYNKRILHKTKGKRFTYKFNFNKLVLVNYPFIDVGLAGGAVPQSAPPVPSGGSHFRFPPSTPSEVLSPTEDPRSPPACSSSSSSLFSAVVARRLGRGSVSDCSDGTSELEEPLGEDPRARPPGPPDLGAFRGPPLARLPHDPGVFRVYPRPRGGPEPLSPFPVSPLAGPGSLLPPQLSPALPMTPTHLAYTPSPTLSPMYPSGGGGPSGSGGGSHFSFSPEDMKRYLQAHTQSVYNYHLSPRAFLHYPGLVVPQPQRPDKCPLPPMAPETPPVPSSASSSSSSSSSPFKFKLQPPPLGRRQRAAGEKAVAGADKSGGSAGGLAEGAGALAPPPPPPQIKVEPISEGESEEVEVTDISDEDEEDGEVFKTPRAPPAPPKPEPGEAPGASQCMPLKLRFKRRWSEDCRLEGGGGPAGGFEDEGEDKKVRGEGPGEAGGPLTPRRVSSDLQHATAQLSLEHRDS
# Procedure, shortened: as §1
# ETS2 = target: T8, ETS2 (Homo sapiens, UniProt P15036 1-469)
# T8 sequence: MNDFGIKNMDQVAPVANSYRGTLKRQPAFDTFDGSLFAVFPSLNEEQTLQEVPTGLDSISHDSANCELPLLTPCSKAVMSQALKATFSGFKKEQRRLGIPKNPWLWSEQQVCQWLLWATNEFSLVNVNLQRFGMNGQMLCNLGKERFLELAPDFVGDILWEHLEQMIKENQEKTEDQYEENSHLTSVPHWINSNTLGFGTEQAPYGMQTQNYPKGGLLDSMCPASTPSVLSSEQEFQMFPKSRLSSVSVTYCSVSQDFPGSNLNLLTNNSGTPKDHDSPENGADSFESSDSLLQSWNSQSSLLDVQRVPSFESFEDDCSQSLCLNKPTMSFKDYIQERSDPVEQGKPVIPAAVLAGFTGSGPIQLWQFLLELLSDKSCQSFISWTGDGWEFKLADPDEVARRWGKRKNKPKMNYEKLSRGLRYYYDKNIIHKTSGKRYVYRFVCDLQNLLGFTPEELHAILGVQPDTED
# Procedure, shortened: as §1
# SPDEF = target: T9, SPDEF (Homo sapiens, UniProt O95238 1-335)
# T9 sequence: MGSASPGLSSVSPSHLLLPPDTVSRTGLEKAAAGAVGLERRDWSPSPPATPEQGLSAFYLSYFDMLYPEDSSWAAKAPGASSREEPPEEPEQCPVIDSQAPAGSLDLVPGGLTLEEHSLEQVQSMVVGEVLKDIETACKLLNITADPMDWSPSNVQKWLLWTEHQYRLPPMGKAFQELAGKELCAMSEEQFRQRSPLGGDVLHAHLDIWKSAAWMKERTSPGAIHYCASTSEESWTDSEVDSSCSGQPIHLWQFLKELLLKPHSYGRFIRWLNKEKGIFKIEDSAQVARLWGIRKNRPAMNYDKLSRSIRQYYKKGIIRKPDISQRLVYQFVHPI
# Procedure, shortened: as §1
# ETV3 = target: T10, ETV3 (Homo sapiens, UniProt P41162-2 1-143)
# T10 sequence: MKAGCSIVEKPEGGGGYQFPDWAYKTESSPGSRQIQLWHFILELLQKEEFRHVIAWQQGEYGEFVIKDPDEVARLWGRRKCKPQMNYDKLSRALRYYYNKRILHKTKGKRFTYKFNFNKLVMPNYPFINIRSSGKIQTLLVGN
# Procedure, shortened: as §1
sequence,measurement,setting,value
ATAGCC,binding signal,ELK1,"1.08 fold enrichment (6-mer frequency, TF over GST control)"
same,binding signal,GABPA,"1.11 fold enrichment (6-mer frequency, TF over GST control)"
same,binding signal,ELF1,"1.05 fold enrichment (6-mer frequency, TF over GST control)"
same,binding signal,EHF,"1.1 fold enrichment (6-mer frequency, TF over GST control)"
same,binding signal,SPIB,"1.04 fold enrichment (6-mer frequency, TF over GST control)"
same,binding signal,ELK3,"1.01 fold enrichment (6-mer frequency, TF over GST control)"
same,binding signal,FEV,"1.1 fold enrichment (6-mer frequency, TF over GST control)"
same,binding signal,ETV5,"1.1 fold enrichment (6-mer frequency, TF over GST control)"
same,binding signal,ELF4,"1.1 fold enrichment (6-mer frequency, TF over GST control)"
same,binding signal,ELF3,"1.15 fold enrichment (6-mer frequency, TF over GST control)"
same,binding signal,ETV1,"1.03 fold enrichment (6-mer frequency, TF over GST control)"
same,binding signal,ERF,"1.1 fold enrichment (6-mer frequency, TF over GST control)"
same,binding signal,ETS2,"1.07 fold enrichment (6-mer frequency, TF over GST control)"
same,binding signal,SPDEF,"1.08 fold enrichment (6-mer frequency, TF over GST control)"
same,binding signal,ETV3,"1.06 fold enrichment (6-mer frequency, TF over GST control)"
